# Reference: the supplement of paper PMC3334620
# Whole data set: some 33,000 sequences, median “E-score (-0.5 to 0.5)” near -0.011, cut for the highest 2% near 0.28. This is one part of a sample in which the highest values are shown more often than they occur.
# Molecular target: T1, Gcr1 (UniProt P07261)
# T1 sequence: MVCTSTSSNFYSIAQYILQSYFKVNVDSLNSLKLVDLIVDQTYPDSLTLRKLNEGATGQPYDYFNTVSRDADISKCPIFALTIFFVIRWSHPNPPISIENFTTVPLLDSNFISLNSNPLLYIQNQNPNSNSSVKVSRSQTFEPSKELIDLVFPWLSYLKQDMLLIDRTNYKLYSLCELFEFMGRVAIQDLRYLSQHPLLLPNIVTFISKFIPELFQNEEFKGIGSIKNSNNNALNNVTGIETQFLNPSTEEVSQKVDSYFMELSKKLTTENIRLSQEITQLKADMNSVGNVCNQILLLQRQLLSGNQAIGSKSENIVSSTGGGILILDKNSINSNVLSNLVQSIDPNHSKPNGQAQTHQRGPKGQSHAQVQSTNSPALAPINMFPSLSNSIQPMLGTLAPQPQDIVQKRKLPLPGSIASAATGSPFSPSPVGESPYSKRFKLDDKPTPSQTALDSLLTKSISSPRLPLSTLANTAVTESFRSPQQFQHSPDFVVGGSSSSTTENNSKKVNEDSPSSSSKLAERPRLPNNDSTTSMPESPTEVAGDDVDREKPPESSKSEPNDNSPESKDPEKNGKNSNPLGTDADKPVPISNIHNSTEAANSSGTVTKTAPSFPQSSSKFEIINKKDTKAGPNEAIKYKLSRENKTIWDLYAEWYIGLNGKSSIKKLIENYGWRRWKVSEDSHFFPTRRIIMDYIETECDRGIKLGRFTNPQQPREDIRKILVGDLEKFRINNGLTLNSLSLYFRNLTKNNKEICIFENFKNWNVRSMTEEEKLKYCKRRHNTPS
# Assay: PBM E-score (8-mer binding enrichment) (E-score (-0.5 to 0.5)); higher = stronger / more preferred TF binding
# Conditions: protein concentration: 100 nM; construct: GST-full length
# Procedure: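 Universal 'all 10-mer' protein binding microarrays (Agilent AMADID 015681) probed with GST-tagged S. cerevisiae TFs (full-length or DBD) made by in vitro transcription/translation (PURExpress), about 100-200 nM. Bound TF was detected with fluorescent anti-GST. Each ungapped 8-mer (which stands for itself and its reverse complement) is scored by the PBM enrichment score (E-score), a modified Wilcoxon-Mann-Whitney statistic from -0.5 to +0.5, computed with the Universal PBM Analysis Suite. Scale: above 0.35 generally sequence-specific binding.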
row,Sequence,PBM E-score
1,AATTGTTC,0.0249
2,GATAACAC,-0.12
3,GCTGCCAC,0.301
4,CTCCACAA,0.0774
5,ATAGTGTG,0.106
6,GTATCTAA,0.16
7,ATGGCTTG,-0.236
8,ATGGATCC,0.278
9,AATAGAGT,0.0735
10,GAAGCAGC,0.24
11,ATGGTTGC,0.274
12,CCGATGAC,-0.0977
13,ACTCGTTC,-0.0676
14,CAGGACGA,-0.145
15,TATCCTGA,0.156
16,ACATCGAC,-0.154
17,GAAGCCCC,0.381
18,GCCATCCA,0.086
19,CTCTATTA,0.154
20,TAGACCTA,-0.0537
21,GGTTGACA,0.0705
22,AGCAGCTG,0.311
23,CCTGGATC,-0.00306
24,GCGCGCCC,0.0734
25,CCCCACAA,0.305

row,Sequence,PBM E-score
1,ACACTGGA,0.264
2,CGCAGGCG,0.00025
3,ATGGAATG,-0.00503
4,AGTGGCAC,0.15
5,GATCTGAA,-0.0028
6,CAAAGGAC,-0.127
7,ATAGAGAA,-0.111
8,CGCAGCTA,0.34
9,CGCATAAA,0.0544
10,ATCTATGA,-0.0683
11,GGCTGCAA,0.128
12,AAGCTTCG,0.129
13,AGAACCCC,0.0794
14,ACGGCGCC,0.312
15,GACCACTA,0.179
16,GTATCGCA,-0.00444
17,ACAGGACG,0.26
18,ACGCTGAT,-0.0742
19,AGTTTCAT,0.116
20,AGGCAACC,0.0186
21,AACAAGTG,0.0405
22,TCCGGAAA,0.172
23,GATCCCCA,0.28
24,AGGACGAG,-0.073
25,CAGTGAGG,-0.176

row,Sequence,PBM E-score
1,CCGGATTA,-0.0163
2,AATAGTGC,-0.175
3,CCACTACC,0.125
4,ATCCTGAC,0.163
5,CCCAAATC,0.238
6,AGTGGCAG,0.287
7,CGCTGCTA,0.155
8,CATAACCC,-0.121
9,CCCTTGCA,-0.097
10,ATACTGGC,0.161
11,GCCAGAAA,0.236
12,ATAAGCTG,0.15
13,ACGAATCC,0.288
14,GTCCGTAA,0.215
15,GGGGCACA,-0.0447
16,ATTAGGCA,0.00576
17,TATAGGAA,0.318
18,ACTAACCA,0.117
19,GCACCATA,0.228
20,CATAGGCA,0.0323
21,CAGGGTGC,0.234
22,CAAAGGCG,-0.134
23,ACACTGAG,-0.126
24,CCGGCAGC,0.292
25,CAGTGCCA,-0.0969

row,Sequence,PBM E-score
1,ACAGCTTC,0.345
2,CACCACTA,0.298
3,GCGTATAC,0.156
4,GGGCACCC,0.321
5,CCAGCGTC,0.314
6,GCTGCCTA,0.305
7,GTCGTTGA,-0.219
8,CGATCCAC,-0.153
9,AGCATCAC,0.00094
10,CAACGCCC,0.0625
11,AGCTGCCT,0.32
12,GGTGGGGA,0.345
13,AGAATCCA,0.249
14,ATCGGGTA,-0.136
15,GCTGGTCA,-0.151
16,ATAGGAAC,0.319
17,CGCGGCTC,0.117
18,GAAGACGA,0.198
19,AAGGTTCA,-0.179
20,GGCGTCCA,0.436
21,GGGGATAC,0.0984
22,GAGCAGCC,0.217
23,ACCTGTAG,0.135
24,GCATCCGA,0.33
25,CTAATTTA,0.291

row,Sequence,PBM E-score
1,ATTCAGCC,0.0229
2,CCAGCGTA,-0.178
3,GGCGCCTA,0.385
4,CTCGGTAA,-0.22
5,CTGGCGCA,-0.119
6,AGGGCATC,0.129
7,AGTTCCCA,0.22
8,AAATTGTG,-0.0559
9,ATTAGTGA,0.0812
10,CCAGAATA,0.283
11,CGAGCCAC,-0.116
12,CCTTCTAA,-0.0438
13,GAGGGCGC,0.114
14,AGGTTGCA,0.125
15,AGGCGCCT,0.321
16,TCGTATAA,0.286
17,AAGAAGAC,0.0399
18,AAACTGGT,0.178
19,CAGGAAGC,0.434
20,CATCTTGG,-0.102
21,GCTCGCGA,0.0716
22,AGAGGATA,-0.0247
23,CGCTCCCA,0.132
24,GAGTGATA,-0.122
25,CCAGGCCG,-0.117

row,Sequence,PBM E-score
1,GGGCCAAC,-0.13
2,CACCAAAG,0.047
3,AAAAGTAA,0.157
4,AAACAGGC,-0.117
5,TTCCACAA,0.347
6,AGGCGCAG,0.157
7,CGTTCCAC,0.0103
8,TCACTGGA,0.219
9,AGCCAGAA,0.13
10,CCACTACA,0.194
11,GCCGCAGC,0.0591
12,CGCATCGC,-0.0699
13,ACTCTTCC,-0.211
14,AGAAGAAG,0.437
15,ACCACTAA,0.285
16,ACGGCGCA,-0.265
17,GAGAATCC,0.236
18,AACATTCG,-0.0406
19,CGCAGCAG,0.0351
20,CGTTCCCC,-0.0544
21,CGCAACAG,-0.0598
22,GCCAGCCC,-0.0556
23,AAAGAAGC,0.262
24,AATAGACT,0.0888
25,CAGATAAC,-0.13

row,Sequence,PBM E-score
1,GAGCGTCA,0.0398
2,CTACAGGA,0.204
3,AGTCGAGC,-0.0406
4,AAGCTCCG,0.00534
5,AAAGGGTG,-0.0719
6,ATATTATG,0.132
7,AGTATAAA,0.0707
8,AACTTCGG,-0.0312
9,ATCGGGAC,0.0526
10,ACTACTCG,0.0127
11,ACAGAAAA,-0.076
12,CTTCCAAA,0.338
13,AGGCGTCC,0.387
14,GGCGCCAA,0.377
15,AGTAGACT,-0.048
16,GAGCTAGC,-0.122
17,AGGGCAGC,0.0608
18,CGTAGTGA,-0.043
19,GCGTCTAA,0.357
20,ACCACTAG,0.267
21,CGCTGCCG,0.175
22,GTCCAAGA,0.149
